Measured values taken from ChEMBL document CHEMBL1157539, “Thousands of chemical starting points for antimalarial lead identification” (Nature, 2010).

Tested on: Plasmodium falciparum
Assay: GSK_TCMDC: Inhibition of Plasmodium falciparum 3D7 in whole red blood cells, using parasite LDH activity as an index of growth. Test compounds present at 2uM
Format: functional

Compound	Inhibition
O=C(Nc1cccc(CN2CCN(Cc3ccc(O)cc3)CC2)c1)c1cccc(C(F)(F)F)c1.O=C(O)C(F)(F)F	91%
Oc1ccc(Cl)cc1-c1cc(C(F)(F)F)nc(-c2ccccc2)n1	99%
Nc1ncc(-c2cccc(OCc3ccccc3)c2)cc1-c1nnc2ccc(Cl)nn12	94%
Cc1ccccc1C(=O)NC(NC(=S)Nc1ccc([N+](=O)[O-])cc1)C(Cl)(Cl)Cl (stereo not given)	100%
O=[N+]([O-])c1cccc(S(=O)(=O)N2CCN(CC(O)COc3ccc(-c4ccccc4)cc3)CC2)c1 (stereo not given)	94%

Tested on: Plasmodium falciparum
Assay: GSK_TCMDC: Inhibition of Plasmodium falciparum Dd2 in whole red blood cells, using parasite LDH activity as an index of growth. Test compounds present at 2uM
Format: functional

Compound	Inhibition
O=C(/C=C/c1ccc(Cl)c(Cl)c1)NCCCCCN1CCC(NC(=S)Nc2cccc(Cl)c2)CC1	43%
CS(=O)(=O)c1ccc(CCNCc2ccc(-c3ccc(CN(C(=O)C4CC(=O)c5ccccc54)C4Cc5ccccc5C4)cc3)nc2)cc1.O=C(O)C(F)(F)F (stereo not given)	21%
CC1(C)N=C(N)N=C(N)N1CCc1ccccc1.Cl	0%
COc1ccc2[nH]ccc(=NN=Cc3ccccc3F)c2c1	98%
Cc1cc(-c2cnc(N)c(-c3ccc(N4CCN(C)CC4)cc3)c2)cc(C)c1O	99%
Nc1nc(N)c2c(Oc3cccc4ccccc34)cccc2n1	10%
COc1ccccc1N1CCN(Cc2c(NC(C)=O)sc(C)c2C)CC1	80%
CSc1ccc(CN2CCC(NC(=O)c3ccc(-c4cccc(C(F)(F)F)c4)s3)CC2)cc1.O=C(O)C(F)(F)F	9%
COc1cccc(NC(=O)[C@H](C)n2c(=O)[nH]c3ccccc3c2=O)c1	92%
COc1cc2c(cc1CCNCCCCNCCc1cc3c(cc1OC)CCCC3)CCCC2.CS(=O)(=O)O	36%
CS(=O)(=O)c1ccc(CNCc2ccc(-c3cccc(-c4nc5cc(F)ccc5[nH]4)c3)cc2)cc1.O=C(O)C(F)(F)F	74%
CCC(C)CN1CCCN(c2ccc(NC(=O)c3cccs3)cc2)CC1.O=C(O)C(F)(F)F (stereo not given)	95%
CC(=O)O.CC(C)c1ccc(C2CCN(CCCCNC(=O)c3ccc(NC(=O)c4ccc(C(F)(F)F)cc4)cc3)CC2)c(O)c1	100%
CN1CCC(NCc2ccc(-c3ccc(S(=O)(=O)NCc4ccccc4)cc3)cc2)CC1.O=C(O)C(F)(F)F	51%
CCNC(C)(C)CN(Cc1ccc(-c2ccc(C(F)(F)F)cc2)cc1)C(=O)Cn1c(SCc2ccc(F)cc2)nc(=O)c2c1CCC2.O=C(O)C(O)C(O)C(=O)O	94%
O=C(Cc1c[nH]cn1)Nc1ccc(-c2ccc(-c3nc4cc(C(F)(F)F)ccc4[nH]3)s2)cc1	99%
COc1cc(NC(=O)c2sc(-c3ccc(Cl)cc3)cc2NC(=O)c2cccc(N(C)C)c2)ccc1OCCN1CCCC1	67%
Cc1nc2ccccn2c1C1(O)C(=O)Nc2c(Cl)cc(Cl)cc21 (stereo not given)	62%
O=C(Nc1cccc(C(F)(F)F)c1)c1cccc(S(=O)(=O)NC2CCN(CC3CCCCC3)C2)c1.O=C(O)C(F)(F)F (stereo not given)	45%
COc1ccc(C(=O)C2CCN(CCCCNC(=O)c3ccc(NC(=O)c4cc(Cl)cc(Cl)c4)cc3)CC2)cc1	84%

Compound	Inhibition
CS(=O)(=O)c1ccc(CCNCc2ccc(-c3ccc(CN(C(=O)c4cccc(C#N)c4)C4CCN(Cc5ccccc5)CC4)cc3)nc2)cc1.O=C(O)C(F)(F)F	56%
COc1ccc(-c2nc(NC(=O)Cc3cccc(OC)c3)sc2C)cc1	77%
Cc1cc(N[C@@H](CC(C)C)C(=O)NCCOc2ccccc2)nc(NCCOc2ccccc2)n1.O=C(O)C(F)(F)F	6%
COc1ccc(NC(=O)CCNc2cc(C)nc(NCCc3ccccc3)n2)cc1.O=C(O)C(F)(F)F	0%
CC(C)(C)c1ccc(C(=O)Nc2ccc3nc4c(c(N)c3c2)CCCC4)cc1.Cl	99%
Cc1cnc(NCC2CCCCC2)nc1N[C@@H](CC(C)C)C(=O)Nc1ccccc1.O=C(O)C(F)(F)F	55%
CC(C)CCNC(=O)C1Cc2c([nH]c3cc(Cl)ccc23)C2(CCN(CCc3ccccc3)CC2)N1 (stereo not given)	55%
Cc1c(CC(=O)N(C)C2CCN(CCCCCNC(=O)/C=C/c3ccc(Cl)c(Cl)c3)CC2)sc2ccc(Cl)cc12	9%
O=C(Nc1cccc(-c2csc(-c3nc4ccccc4[nH]3)c2)c1)c1cccnc1	45%
Cc1cc(C(=O)Nc2ccc(OCc3ccccc3)cc2)on1	89%
CCN(CC)CCN(Cc1ccc(-c2ccc(C(F)(F)F)cc2)cc1)C(=O)Cn1c(CCc2cccc(F)c2F)c(C)c(=O)c2ccccc21.O=C(O)C(O)C(O)C(=O)O	52%
COc1ccc(NC(=O)Nc2nc(-c3ccc(Cl)c(C)c3)cs2)cc1N1CCN(C)CC1.Cl	89%
C=CCc1cccc(CN2CCC(c3cc(O)nc(-c4ccccn4)n3)CC2)c1O	75%
COc1ccc(NC(=O)c2c(NC(=O)c3cccs3)sc3c2CCCC3)cc1	4%
CN1CCN(S(=O)(=O)c2cccc(Nc3nccc(N(C)c4ccc5c(c4)nc(NC(=O)c4cccs4)n5C)n3)c2)CC1	59%
O=C(Nc1cccc(CN2CCN(Cc3ccc(O)cc3)CC2)c1)c1cccc(C(F)(F)F)c1.O=C(O)C(F)(F)F	15%
Oc1ccc(Cl)cc1-c1cc(C(F)(F)F)nc(-c2ccccc2)n1	92%
Nc1ncc(-c2cccc(OCc3ccccc3)c2)cc1-c1nnc2ccc(Cl)nn12	7%
Cc1ccccc1C(=O)NC(NC(=S)Nc1ccc([N+](=O)[O-])cc1)C(Cl)(Cl)Cl (stereo not given)	39%
O=[N+]([O-])c1cccc(S(=O)(=O)N2CCN(CC(O)COc3ccc(-c4ccccc4)cc3)CC2)c1 (stereo not given)	32%
